Source: PubChem (The Scripps Research Institute Molecular Screening Center)
TEAD-YAP block: TEAD-YAP interaction inhibition | HEK-TIYL cells, TEAD-Gal4/YAP UAS-luciferase luminescence | inhibition, % at 9.12 µM | 640,000 compounds, 1.4% hits | AID 1259422; in the data active = inhibition above about 32%;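 also: 0% = median of test compound wells and 100% = reference inhibitor wells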
GPR151 ag: activates the human receptor GPR151; 650,000 compounds, 1% hits; PathHunter beta-arrestin GPR151 cells, luminescence; activation, % at 11.2 µM; in the data active = activation above about 4.9%;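 also: 0% = median of compound wells and 100% = cells with positive control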
Target sequence (Q8TDV0 whole entry, looked up): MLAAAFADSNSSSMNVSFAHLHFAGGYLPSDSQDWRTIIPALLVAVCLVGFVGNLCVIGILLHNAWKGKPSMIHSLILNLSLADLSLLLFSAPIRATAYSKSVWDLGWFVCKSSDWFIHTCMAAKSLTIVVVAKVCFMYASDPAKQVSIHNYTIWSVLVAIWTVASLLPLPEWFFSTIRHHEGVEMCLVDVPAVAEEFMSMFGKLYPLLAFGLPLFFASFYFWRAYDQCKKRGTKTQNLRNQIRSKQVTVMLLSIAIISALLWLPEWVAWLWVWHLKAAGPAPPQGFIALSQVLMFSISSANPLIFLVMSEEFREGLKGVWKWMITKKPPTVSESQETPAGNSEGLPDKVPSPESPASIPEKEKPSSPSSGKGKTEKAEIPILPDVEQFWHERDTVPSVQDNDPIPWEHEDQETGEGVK
MITF inh: human MITF inhibition, primary screen; O75030; AlphaScreen MITF homodimerization, bead proximity signal; inhibition, % at 2.6 µM; 650,000 compounds, 0.91% hits; AID 1259374; in the data active = inhibition above about 50%;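 also: 0% = vehicle wells with protein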
FBW7 act: activators of human E3 ligase FBW7; Q969H0; AID 1259310; AlphaScreen FBW7–phospho-cyclin E peptide binding, activator screen; 650,000 compounds, 0.13% hits; normalized activity (activation), % at 26.1 µM; in the data active = normalized activity above about 1.9%;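 also: purified mutant Fbw7 with reduced substrate affinity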
An asterisk follows results filed as active. Compounds with a hit are over-represented: about 3.5% of the library has one in this group of screens.

SMILES | TEAD-YAP block | GPR151 ag | MITF inh | FBW7 act
Cn1c(-c2ccc3c(c2)OCO3)cn2cc(-c3cccc([N+](=O)[O-])c3)nc12 | 98* | -1 | 7 | 0
O=C(CSc1nnc2c(n1)[nH]c1ccccc12)Nc1ccc(Cl)cn1 | 57* | 0 | 6 | 0
CC(C)OC(=O)COc1cc(OCC(=O)OC(C)C)c2c(c1)oc(=O)c1ccccc12 | -6 | -1 | -6 | 0
COc1ccc(NC(=O)c2cc(C(C)C)n(-c3nc4ccccc4s3)n2)cc1OC | 56* | 0 | -7 | 0
Cc1ccc(OCC(O)CN(CCO)CCO)cc1 (stereo not drawn) | -2 | 1 | -19 | 0
CCN(CC)c1ccc2cc(C(=O)Nc3cccc(C)c3)c(=N)oc2c1 | -2 | 0 | 18 | 2.4*
COc1ccc(Cl)cc1NC(=O)c1ccc(F)cc1 | 5 | 0 | 16 | 2.3*
CCOC(=O)c1ccsc1NC(=O)c1ccc2c(c1)CCCC2 | -5 | -1 | 1 | 0
CCOC(=O)C1CCCN(Cc2ccc(O)cc2)C1 (stereo not drawn) | -6 | 0 | 19 | 0
CCCC1=C(C(=O)OCC)C(c2ccccc2[N+](=O)[O-])n2ncnc2N1 (stereo not drawn) | 4 | 0 | -5 | 0
COc1ccc(C(=O)[C@@H]2[C@@H](c3cccc(Br)c3)C(C#N)(C#N)[C@H]3C=Cc4ccccc4N23)cc1 | 64* | 2 | 6 | 0
Cc1ncn(-c2ccc(Nc3nccc(-c4ccc(C#N)c(NC(C)C)c4)n3)cc2)n1 | 48* | 0 | 1 | 0
COc1cc(/C=C(/C#N)C(=O)Nc2ccc(O)cc2)ccc1O | 47* | 1 | 17 | 0
CCOC(=O)C1=C(C)N=c2s/c(=C\c3ccc(-c4ccc(C(=O)O)cc4)o3)c(=O)n2C1c1ccccc1OC (stereo not drawn) | 0 | 2 | -12 | 0
Cn1c(=NC(=O)CN2C(=O)CCC2=O)sc2cc(F)cc(F)c21 | 1 | 2 | -3 | 0
Cc1oc(-c2ccccc2Cl)nc1CS(=O)CC(=O)NCc1ccc2c(c1)OCO2 (stereo not drawn) | 10 | -1 | 18 | 3.9*
CC(C)CC(=O)Nc1ccc(-c2nc3cccnc3s2)cc1 | 54* | -3 | 16 | 0
CCC(=O)Nc1cnc(NC(=O)c2ccc(Cl)cc2)cc1C | -13 | 0 | 8 | 0
COc1ccc2oc(=O)c(C(=O)Nc3ccc(C)cc3Br)cc2c1 | 1 | 1 | -1 | 0
Cc1ccc(-c2nnc(Cc3ccccc3)o2)cc1 | -58 | -2 | -10 | 0
O=c1cc(CN2CCN(Cc3ccc4c(c3)OCO4)CC2)c2cc(O)c(O)cc2o1 | -3 | 4 | 91* | -1
CCOc1ccccc1CN1CCN(Cc2cc(=O)c3ccccc3[nH]2)CC1CCO (stereo not drawn) | 48* | -1 | -8 | 0
CC(C)n1cnc2c(NCc3nc4ccccc4[nH]3)nc(N3CCCC3CO)nc21 (stereo not drawn) | 72* | 0 | 7 | 0
COC(=O)C1=C(C)NC2=C(C(=O)c3ccccc32)C1c1ccc(OC)c(OC)c1 (stereo not drawn) | -9 | 0 | 0 | 0
CCOCCCNS(=O)(=O)c1ccc(NC(C)=O)cc1 | 4 | 1 | 9 | 0
SMILES | TEAD-YAP block | GPR151 ag | MITF inh | FBW7 act
COc1ccc(NC(=O)CSc2nc3cc4c(cc3cc2C#N)OCCO4)c(OC)c1 | 83* | -1 | 25 | 0
CCCC(=O)c1ccc(N2CCN(C(=O)c3ccc(Cl)cc3Cl)CC2)c(F)c1 | -9 | 1 | -8 | 0
COc1ccc(C)cc1NC(=O)Cc1c(C(=O)O)n(C)c2ccccc12 | 5 | 1 | 18 | 0
COc1cc([N+](=O)[O-])ccc1N/C=C/C(=O)c1ccco1 | 71* | 0 | 15 | 0
c1ccc(Nc2nc(Nc3ccc(N4CCOCC4)cc3)c3[nH]cnc3n2)cc1 | 47* | 1 | 3 | 0
O=C(O)c1cc(N/N=C/c2cccnc2)ccc1Cl | -23 | -5 | -8 | 0
O=C(c1ccccc1)C1CN(C2CCS(=O)(=O)C2)CCC1(O)c1ccccc1 (stereo not drawn) | 4 | 3 | 1 | 0
Cn1nnnc1Sc1ccc([N+](=O)[O-])cc1C(=O)Nc1ccc(C(F)(F)F)cc1 | 50* | 1 | -9 | 0
CCOc1ccc(/C=N/NC(=O)/C(=C/c2ccccc2O)NC(=O)c2ccccc2)cc1 | 88* | -8 | 31 | 0
CCOc1cc(CO)ccc1OCC(=O)NCc1ccccc1 | 1 | 0 | 1 | 0
COC(=O)c1ccc(OC(=O)c2cc(=O)[nH]c3ccccc23)c(C(=O)OC)c1 | -5 | -1 | -5 | 0
COC(=O)c1c(NC(=O)c2ccc(C)cc2)sc2c1CCCCC2 | -1 | -1 | 6 | 0
O=C(Nc1ccc2c(c1)OCO2)c1ccccc1SCC(=O)N1CCc2ccccc21 | 36* | -1 | -10 | 0
Fc1ccc(-c2csc3ncnc(NCCc4cccs4)c23)cc1 | 43* | 2 | 4 | 0
CCCSc1nnc2c(n1)OC(c1c(C)[nH]n(-c3ccccc3)c1=O)Nc1ccccc1-2 (stereo not drawn) | -37 | 0 | 61* | 0
CC(C)CC1(C(=O)O)NC(c2cc(Br)ccc2O)C2C(=O)N(c3ccccc3)C(=O)C21 (stereo not drawn) | -1 | -1 | 13 | 0
CCOc1ccccc1N1CCN(Cc2cc(OC)c(OC)c(OC)c2)CC1 | 41* | -1 | 35 | 1
CNC(=O)c1ncccc1Nc1cc(Nc2ccc3c(c2)CC(=O)N3)ncc1C(F)(F)F | 7 | 0 | 0 | 1
O=C(Nc1c2c(nn1-c1ccc(F)cc1)CSC2)c1ccc(Br)o1 | 11 | 2 | 6 | 0
CCN(CC)S(=O)(=O)c1ccc(N2CCN(c3ccccc3OC)CC2)c(N)c1 | 33* | 1 | 4 | 0
O=c1c(Nc2cccc(F)c2)c(-c2ccccc2)c1=O | -5 | 5 | 4 | 0
CCN(CC)S(=O)(=O)c1cc(C(=O)Nc2cccc3c2C(=O)NC3=O)ccc1Cl | -3 | 1 | 1 | 0
CCNC(=O)CN(c1ccccc1)S(=O)(=O)N(C)C | -6 | 1 | -5 | 0
COc1ccc(S(=O)(=O)N(CC(=O)NCCc2ccc(OC)c(OC)c2)c2ccc(C)cc2)cc1 | 36* | -1 | 1 | 0
O=C(CCc1ccccc1)Nc1ccc(C(=O)N2CCCCC2)cc1 | 3 | 0 | -15 | 0
SMILES | TEAD-YAP block | GPR151 ag | MITF inh | FBW7 act
CCN(C)c1ccc(/C=C/c2nc(O)c([N+](=O)[O-])c(=O)[nH]2)cc1 | -1 | 2 | -6 | 0
CC(C)(C)c1ccc(C(=O)NC(CC(=O)O)c2cccc([N+](=O)[O-])c2)cc1 (stereo not drawn) | 10 | 0 | 2 | 0
COc1ccc(/C=N\Nc2cc(C)nc(-c3ccccc3O)n2)c(OC)c1 | -5 | 1 | 6 | 1
COc1ccc(/C=C2/C(=O)OCc3cc(OC)c(OC)cc32)cc1 | 45* | 1 | 6 | 0
O=S(=O)(c1cccc(Cl)c1)N1CCC(CO)(CCOc2ccccc2)CC1 | -17 | 0 | -12 | 0
COc1ccc(C(=O)[C@@H]2[C@@H](c3ccc(OC)cc3)C(C#N)(C#N)[C@H]3C=Cc4ccccc4N23)cc1 | 63* | 3 | 21 | 0
Cc1ccc(-c2cccc3cnc(NC4CCN(C(=O)N5CCCC5)C4)nc23)cn1 (stereo not drawn) | 25 | -1 | 9 | 0
COC(=O)c1c(NS(=O)(=O)c2ccc([N+](=O)[O-])cc2)sc2c1CCCC2 | 1 | 2 | 3 | 0
COc1cc(-c2noc(C3CC(=O)N(c4ccc(C)cc4C)C3)n2)cc(OC)c1OC (stereo not drawn) | 44* | -1 | -1 | 0
Cc1cnc(Nc2cccnc2)nc1NCc1ccccc1 | 33* | 4 | 3 | 0
